Anthrax LF prot – Bacillus anthracis LF protease inhibitors, primary screen, biochemical, multiplex microsphere, MLPCN library. Lethal factor (Bacillus anthracis), P15917. multiplex microsphere protease cleavage assay. inhibition, % at 10 µM. 360,000 compounds, 0.12% hits; in the data active = inhibition above about 30%; inconclusive = no clear call, values can overlap the other calls
MazEF act – activators of E. coli MazEF toxin-antitoxin RNase, primary screen, biochemical, fluorescence, uHTS. activation, % at 20 µM. FAM/BHQ RNA-DNA oligo cleavage fluorescence, 5 h. Endoribonuclease toxin MazF (Escherichia coli (strain K12)), P0AE70. 350,000 compounds, 0.32% hits; in the data active = activation above about 50%
Target sequence (P0AE70 whole entry, looked up): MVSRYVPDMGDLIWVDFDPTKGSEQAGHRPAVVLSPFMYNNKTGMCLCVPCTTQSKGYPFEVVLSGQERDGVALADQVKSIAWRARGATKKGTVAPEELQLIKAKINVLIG
BoNT A protease – BoNT/A light chain protease inhibitors, primary screen, biochemical, flow cytometry, MLPCN library | Botulinum neurotoxin type A light chain protease (Clostridium botulinum A str. ATCC 3502) | multiplex microsphere protease substrate cleavage | inhibition, % at 10 µM | 360,000 compounds, 0.17% hits | AID 588499, 2011; in the data active = inhibition above about 30%; inconclusive = no clear call, values can overlap the other calls
Bead autofluor – compound fluorescence in toxin protease inhibitor counterscreen. AID 624483. compound autofluorescence counterscreen, microsphere flow cytometry; hits give high values. fluorescence intensity (test concentration not listed). 360,000 compounds, 3.1% hits; in the data active = fluorescence intensity above about 16000; inconclusive = no clear call, values can overlap the other calls
BoNT-F LC inh – BoNT/F light chain protease inhibitors, primary screen, biochemical, flow cytometry, MLPCN library | Botulinum neurotoxin type F light chain protease (Clostridium botulinum) | inhibition, % at 10 µM | 360,000 compounds, 0.22% hits | Multiplex microsphere protease cleavage assay; in the data active = inhibition above about 35%, passing the limit was not always enough; inconclusive = no clear call, values can overlap the other calls
BoNT-A LC CP1 – BoNT/A light chain protease inhibitors, confirmation, biochemical, flow cytometry, cherry pick 1 | shares compounds with BoNT-F LC inh | multiplex microsphere protease assay | inhibition, % at 10 µM | 720 compounds, 3% hits; in the data active = inhibition above about 32%
BoNT-F LC CP1 – BoNT/F light chain protease inhibitors, confirmation, biochemical, flow cytometry, cherry pick 1; shares compounds with BoNT-F LC inh; multiplex microsphere protease cleavage assay; inhibition, % at 10 µM; 720 tested, under 10 active; AID 602140, 2011
LF protease CP1 – Bacillus anthracis LF protease inhibitors, confirmation, biochemical, multiplex microsphere, cherry pick 1. inhibition, % at 10 µM. 720 tested, under 10 active. AID 602142, 2011. shares compounds with BoNT-F LC inh. multiplex microsphere protease cleavage assay
Hits are given with their value. Sampled rows, rich in hits. Any-hit rate of the full collection: about 3.7%. Unless noted, the rule behind the calls is not given here.

Screening O=C(CCCc1nc2ccccc2s1)NCc1ccc(F)cc1 returned Anthrax LF prot inactive, MazEF act inactive, BoNT A protease inactive, Bead autofluor inactive, BoNT-F LC inh 40, BoNT-A LC CP1 inactive, BoNT-F LC CP1 inactive and LF protease CP1 inactive.
Fc1ccc(-c2nnc3sc(C4COc5ccccc5O4)nn23)cc1 (stereo not drawn) was read as Anthrax LF prot inactive, MazEF act inactive, BoNT A protease inactive, Bead autofluor inactive and BoNT-F LC inh inactive.
CS(=O)(=O)Nc1ccc(C2=NN(C(=O)CCCC(=O)O)C(c3cccs3)C2)cc1 (stereo not drawn) was read as Anthrax LF prot inactive, MazEF act inactive, BoNT A protease inactive, Bead autofluor inactive, BoNT-F LC inh 37, BoNT-A LC CP1 inactive, BoNT-F LC CP1 inactive and LF protease CP1 inactive.
For O=C(C[C@@H]1C[C@@H]2c3cc(NS(=O)(=O)c4ccc(F)cc4)ccc3O[C@@H]2[C@@H](CO)O1)NC1CCCCC1 the results were Anthrax LF prot inactive, MazEF act inactive, BoNT A protease inactive, Bead autofluor inactive and BoNT-F LC inh inactive.
Screening COc1ccc(-n2c(C)nnc2SCC(=O)N2CCOCC2)cc1 returned Anthrax LF prot inactive, MazEF act inactive, BoNT A protease inactive, Bead autofluor inactive, BoNT-F LC inh 47, BoNT-A LC CP1 inactive, BoNT-F LC CP1 inactive and LF protease CP1 inactive.
For COc1ccccc1OCCNC(=O)Nc1cc(F)c(F)cc1Cl the results were Anthrax LF prot 31, MazEF act inactive, BoNT A protease inactive, Bead autofluor inactive, BoNT-F LC inh inconclusive, BoNT-A LC CP1 inactive, BoNT-F LC CP1 inactive and LF protease CP1 inactive.
Screening O=C(O)c1ccc(NC(=O)c2cccc(S(=O)(=O)Nc3ccc(C(=O)O)cc3)c2)cc1 returned Anthrax LF prot inactive, MazEF act inactive, BoNT A protease inactive, Bead autofluor inactive, BoNT-F LC inh 39, BoNT-A LC CP1 inactive, BoNT-F LC CP1 inactive and LF protease CP1 inactive.
`Cc1ccc(C)c2nc3sc(C(=O)N4CCOCC4)c(N)c3cc12` gave Anthrax LF prot inactive, MazEF act inactive, BoNT A protease inactive, Bead autofluor inactive, BoNT-F LC inh inactive, BoNT-A LC CP1 inactive, BoNT-F LC CP1 inactive and LF protease CP1 inactive.
Cc1cc(Nc2cccc(F)c2)nc(N2CCOCC2)n1 was read as Anthrax LF prot inactive, MazEF act inactive, BoNT A protease inactive, Bead autofluor inactive, BoNT-F LC inh 42, BoNT-A LC CP1 inactive, BoNT-F LC CP1 inactive and LF protease CP1 inactive.
Cc1oc2cc3c(C(=O)N4CCCCC4)c(C)oc3cc2c1C(=O)N1CCCCC1 was read as Anthrax LF prot inactive, MazEF act inactive, BoNT A protease inactive, Bead autofluor inactive and BoNT-F LC inh inactive.
Screening COc1cccc(C2NC(=O)NC(C)=C2C(=O)Nc2ccc(C)cc2)c1OC (stereo not drawn) returned Anthrax LF prot inactive, MazEF act inactive, BoNT A protease inactive, Bead autofluor inactive and BoNT-F LC inh inactive.
Screening COc1cc(OC)cc(C(=O)NCc2ccc3[nH]c(C)cc3c2)c1 returned Anthrax LF prot inactive, MazEF act inactive, BoNT A protease 48, Bead autofluor inactive, BoNT-F LC inh inactive, BoNT-A LC CP1 inactive, BoNT-F LC CP1 inactive and LF protease CP1 inactive.
C=CCc1cc(C=C2C(=O)NC(=O)NC2=O)cc(OC)c1OCc1ccc(C(=O)O)cc1 was read as Anthrax LF prot inactive, MazEF act inactive, BoNT A protease inactive, Bead autofluor inactive and BoNT-F LC inh inactive.
For CCc1nc(N2CCCC(C)C2)c2oc3ccccc3c2n1 (stereo not drawn) the results were Anthrax LF prot inactive, MazEF act inactive, BoNT A protease inactive, Bead autofluor inactive and BoNT-F LC inh inactive.
For CC(=O)Oc1ccc(N2C(=O)C3C4C=CC(CO)(O4)C3C2=O)cc1 (stereo not drawn) the results were Anthrax LF prot inactive, MazEF act inactive, BoNT A protease inactive, Bead autofluor inactive and BoNT-F LC inh inactive.
For Cc1c(C(=O)Nc2nccs2)sc2nc(-c3cccs3)cc(C(F)(F)F)c12 the results were Anthrax LF prot 37, MazEF act inactive, BoNT A protease 39, Bead autofluor inactive, BoNT-F LC inh inactive, BoNT-A LC CP1 inactive, BoNT-F LC CP1 inactive and LF protease CP1 inactive.
For COc1ccc(NC(=O)N(C)C[C@H]2Oc3ccc(NC(=O)CCN4CCOCC4)cc3C(=O)N([C@@H](C)CO)C[C@H]2C)cc1 the results were Anthrax LF prot inactive, MazEF act inactive, BoNT A protease inactive, Bead autofluor inactive and BoNT-F LC inh inactive.
CCNc1ccc(S(=O)(=O)N(C)C)cc1NCC(=O)Nc1ccccc1Br was read as Anthrax LF prot inactive, MazEF act inactive, BoNT A protease inactive, Bead autofluor inactive, BoNT-F LC inh 41, BoNT-A LC CP1 inactive, BoNT-F LC CP1 inactive and LF protease CP1 inactive.
For COc1ccccc1NS(=O)(=O)c1ccc2[nH]c(=O)[nH]c2c1 the results were Anthrax LF prot inactive, MazEF act inactive, BoNT A protease inactive, Bead autofluor inactive, BoNT-F LC inh 36.1, BoNT-A LC CP1 inactive, BoNT-F LC CP1 inactive and LF protease CP1 inactive.
Screening CC(=O)c1c(C)nc(-c2ccc(Cl)cc2)nc1N returned Anthrax LF prot inactive, MazEF act inactive, BoNT A protease inactive, Bead autofluor inactive, BoNT-F LC inh 50, BoNT-A LC CP1 inactive, BoNT-F LC CP1 inactive and LF protease CP1 inactive.
For CNC(=O)C[C@@H]1C(=O)N(Cc2ccccc2)CC1(C)C the results were Anthrax LF prot inactive, MazEF act inactive, BoNT A protease inactive, Bead autofluor inactive and BoNT-F LC inh inactive.
Screening CCn1c(SCC(=O)N/N=C/c2ccc(C)o2)nnc1-c1ccccc1 returned Anthrax LF prot inactive, MazEF act inactive, BoNT A protease inconclusive, Bead autofluor 22380 and BoNT-F LC inh inactive.
For CCOC(=O)c1cc(NC(=O)N(CC)CC)c(C)nc1C the results were Anthrax LF prot inactive, MazEF act inactive, BoNT A protease inactive, Bead autofluor 24580 and BoNT-F LC inh inactive.
`Cc1ccsc1/C=C/C1=Cc2c(sc(NC(=O)CSc3n[nH]c(N)n3)c2C#N)C(C)(C)C1` gave Anthrax LF prot 33, MazEF act inactive, BoNT A protease 44, Bead autofluor 18756, BoNT-F LC inh inactive, BoNT-A LC CP1 inactive, BoNT-F LC CP1 inactive and LF protease CP1 inactive.
O=C1c2ccccc2C(=O)N1C1CCCCC1 was read as Anthrax LF prot 50, MazEF act inactive, BoNT A protease inactive, Bead autofluor inactive, BoNT-F LC inh inconclusive, BoNT-A LC CP1 inactive, BoNT-F LC CP1 inactive and LF protease CP1 inactive.

Assay outcomes deposited in PubChem BioAssay by several laboratories.
